# From PubChem BioAssay (EPA / NIEHS)
# “And” between values parts separate entries of the source, which are not always exact repeats. Identical values can stand only once. Inconclusive results are not listed. A structure can be active in one record and inactive in another. The source made the active and inactive calls. How the source made its calls: active means hit-call score of the fitted dose curve at least 0.9, where 1 is the maximum; inconclusive means response in the unintended direction; inactive means score below 0.9.
# Legend:
# [1] = tested on: guinea pig Leukotriene B4 Receptor (LTB4), gene 100379538; experiment: NVS_GPCR_gLTB4: NovaScreen (NVS) G Protein-Coupled Receptor Assay for guinea pig Leukotriene B4 Receptor (LTB4) (AID 2283247)
# Procedure, shortened: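 Membranes from guinea pig spleen incubated 2 h with radioligand and compound; bound counts measured by filtration and scintillation. Screened first at 25 uM in duplicate, then actives titrated to a 50 uM top concentration relative to DMSO.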
# [2] = target: guinea pig Leukotriene D4 Receptor (LTD4), CYSLTR1 (gene 100135514) (UniProt Q2NNR5); experiment: NVS_GPCR_gLTD4: NovaScreen (NVS) G Protein-Coupled Receptor Assay for guinea pig Leukotriene D4 Receptor (LTD4) (AID 2283248)
# Procedure, shortened: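 Guinea pig lung membrane preparation; bound radioligand measured by filter scintillation after 1 h, loss of signal versus DMSO marking displacement. Compounds tested at 25 uM in duplicate, hits retested to max 50 uM.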
# [3] = target: human Serotonin, 5-Hydroxytryptamine Receptor 5A (5HT5A), HTR5A (gene 3361) (UniProt P47898); experiment: NVS_GPCR_h5HT5A: NovaScreen (NVS) G Protein-Coupled Receptor Assay for human Serotonin, 5-Hydroxytryptamine Receptor 5A (5HT5A) (AID 2283251)
# Procedure, shortened: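 Membranes from HEK293 cells, radioligand binding read by filtration and scintillation after 1 h. Single-concentration duplicate testing at 25 uM, then concentration-response for actives; positive-direction fitting relative to DMSO.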
# [4] = target: Adenosine receptor A1 (Bos taurus) (UniProt P28190); experiment: NVS_GPCR_bAdoR_NonSelective: NovaScreen (NVS) G Protein-Coupled Receptor Assay for bovine Adenosine Receptor (AdoR), Non-selective Binding (AID 2283244)
# Procedure, shortened: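 Cell-free binding with membranes from bovine striatum: radioligand displaced by test chemical, read after 1 h by filtration and scintillation. Single-point 25 uM duplicate primary, 50 uM top concentration in follow-up curves, DMSO baseline.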
# [5] = target: human Adenosine A2a Receptor (AdoRA2a), ADORA2A (gene 135) (UniProt P29274); experiment: NVS_GPCR_hAdoRA2a: NovaScreen (NVS) G Protein-Coupled Receptor Assay for human Adenosine A2a Receptor (AdoRA2a) (AID 2283256)
# Procedure, shortened: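 HEK293-derived receptor preparation, radioligand displacement, 1.5 h, filtration + scintillation read. Loss of bound signal scored vs DMSO. Single-point 25 uM in duplicate first, then concentration-response for actives.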
# [6] = target: human Serotonin, 5-Hydroxytryptamine Receptor 7 (5HT7), HTR7 (gene 3363) (UniProt P34969); experiment: NVS_GPCR_h5HT7: NovaScreen (NVS) G Protein-Coupled Receptor Assay for human Serotonin, 5-Hydroxytryptamine Receptor 7 (5HT7) (AID 2283255);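 further: hits reduce specific radioligand binding relative to DMSO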
# Procedure, shortened: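 Filter-bound radioactivity counted after 1 h, with loss of specific radioligand binding fitted against DMSO. Membrane protein came from CHO cells expressing human 5HT7. Chemicals were tested first at 25 uM in duplicate, then in concentration series if active.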
# [7] = target: human Adrenergic, Beta 1 Receptor (Adrb1), ADRB1 (gene 153) (UniProt P08588); experiment: NVS_GPCR_hAdrb1: NovaScreen (NVS) G Protein-Coupled Receptor Assay for human Adrenergic, Beta 1 Receptor (Adrb1) (AID 2283258)
# Procedure, shortened: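 Membranes/protein extracted from human neuroepithelioma cells, radioligand competition binding read by filtration and scintillation 2 h post-dose. Single 25 uM duplicate screen, then concentration-response follow-up; DMSO as negative control.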
# [8] = target: human Adrenergic, Alpha 2A Receptor (Adra2A), ADRA2A (gene 150) (UniProt P08913); experiment: NVS_GPCR_hAdra2A: NovaScreen (NVS) G Protein-Coupled Receptor Assay for human Adrenergic, Alpha 2A Receptor (Adra2A) (AID 2283257)
# Procedure, shortened: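 Displacement of a specific radioligand from HT29 membrane protein was counted by filter scintillation after 1 h. Compounds were screened in duplicate at 25 uM, and actives were retested in concentration series. Fitting was positive-direction against DMSO.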
# [9] = tested on: guinea pig Muscarinic, Peripheral (Mperiperal) Receptor, Non-selective Binding, gene 100379235; experiment: NVS_GPCR_gMPeripheral_NonSelective: NovaScreen (NVS) G Protein-Coupled Receptor Assay for guinea pig Muscarinic, Peripheral (Mperiperal) Receptor, Non-selective Binding (AID 2283250)
# Procedure, shortened: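 Screened in duplicate at 25 uM, hits retested in concentration series to 50 uM max, using bladder membrane radioligand displacement from guinea pig. Filtration and scintillation counting 1 h post-dose, fitted relative to DMSO.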
# [10] = target: guinea pig Opioid, Kappa 1 Receptor (OpiateK), OPRK1 (gene 100135587) (UniProt P41144); experiment: NVS_GPCR_gOpiateK: NovaScreen (NVS) G Protein-Coupled Receptor Assay for guinea pig Opioid, Kappa 1 Receptor (OpiateK) (AID 2283252);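 further: radioligand displacement from kappa opioid receptor in guinea pig cerebellar membranes; active means reduced radioligand binding relative to DMSO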
# Procedure, shortened: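 Cell-free tissue prep: guinea pig cerebellar membranes, radioligand displacement, 2 h incubation. Readout: filtration plus scintillation counting. Primary single-point 25 uM duplicate; actives retested in concentration series; DMSO negative control.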
# [11] = target: rat Monoamine Oxidase, MAO-B, Peripheral (MAOBP), Maob (gene 25750) (UniProt P19643); experiment: NVS_ENZ_rMAOBP: NovaScreen (NVS) Enzymatic Assay for rat Monoamine Oxidase, MAO-B, Peripheral (MAOBP) (AID 2283242)
# [12] = target: human Serotonin, 5-Hydroxytryptamine Receptor 6 (5HT6), HTR6 (gene 3362) (UniProt P50406); experiment: NVS_GPCR_h5HT6: NovaScreen (NVS) G Protein-Coupled Receptor Assay for human Serotonin, 5-Hydroxytryptamine Receptor 6 (5HT6) (AID 2283253)
# Procedure, shortened: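 Filter scintillation counting of radioligand displacement from HEK293-expressed 5HT6, 1 hour post-dose, with loss of signal relative to DMSO. Single 25 uM duplicates first, with concentration series for confirmation.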
# [13] = tested on: rat Monoamine Oxidase, MAO-A, Central (MAOAC), gene 29253; experiment: NVS_ENZ_rMAOAC: NovaScreen (NVS) Enzymatic Assay for rat Monoamine Oxidase, MAO-A, Central (MAOAC) (AID 2283243);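 further: potency refers to inhibition seen as signal drop below DMSO baseline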
# Procedure, shortened: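 Scintillation read-out of MAO-A activity in rat brain lysate, 1.5 h post-dosing. Primary single-concentration screen: 25 uM, duplicate; actives re-tested in concentration series. DMSO = negative control/baseline.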
# [14] = target: Beta-2 adrenergic receptor (Homo sapiens) (UniProt P07550); experiment: NVS_GPCR_hAdrb2: NovaScreen (NVS) G Protein-Coupled Receptor Assay for human Adrenergic, Beta 2 Receptor (Adrb2) (AID 2283261)
# Procedure, shortened: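 Compounds screened in duplicate at 25 uM, then actives in concentration series. Human beta-2 receptor from CHO material, cell-free; radioligand displacement after 1 h measured by filtration and scintillation against DMSO baseline.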
# [15] = target: human Adrenergic, Alpha 2c Receptor (Adra2C), ADRA2C (gene 152) (UniProt P18825); experiment: NVS_GPCR_hAdra2C: NovaScreen (NVS) G Protein-Coupled Receptor Assay for human Adrenergic, Alpha 2c Receptor (Adra2C) (AID 2283259)
# Procedure, shortened: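 Screened first in duplicate at 25 uM, with actives then run as concentration series. Membranes from Sf9 cells were exposed for 1 h, and displacement of radioligand was counted after filtration, using DMSO as baseline.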
# [16] = target: human Serotonin, 5-Hydroxytryptamine Receptor 2A (5HT2A), HTR2A (gene 3356) (UniProt P28223); experiment: NVS_GPCR_h5HT2A: NovaScreen (NVS) G Protein-Coupled Receptor Assay for human Serotonin, 5-Hydroxytryptamine Receptor 2A (5HT2A) (AID 2283249)
# Procedure, shortened: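 Radioligand displacement on human cortex tissue extract, counted by filtration and scintillation 1.5 h post-dosing. Initial single-concentration screen at 25 uM in duplicate, concentration series in follow-up; DMSO as baseline.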
# [17] = tested on: bovine Histamine 1 Receptor (H1), gene 281231; experiment: NVS_GPCR_bH1: NovaScreen (NVS) G Protein-Coupled Receptor Assay for bovine Histamine 1 Receptor (H1) (AID 2283246)
# Procedure, shortened: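 Hits from a 25 uM duplicate primary screen were retested in concentration series (top 50 uM); binding measured as scintillation-counted displacement of radioligand from bovine cerebellar membranes after 1 h, normalised to DMSO.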
# [18] = target: bovine Dopamine Receptor (DR), Non-selective Binding, DRD1 (gene 281125) (UniProt Q95136); experiment: NVS_GPCR_bDR_NonSelective: NovaScreen (NVS) G Protein-Coupled Receptor Assay for bovine Dopamine Receptor (DR), Non-selective Binding (AID 2283241)
# Procedure, shortened: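 Filter-based radioligand binding with bovine striatal membrane, incubated 1 h; DMSO as negative baseline. Initial duplicate single-point test at 25 uM preceded concentration series for actives.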
# [19] = NVS_GPCR_bNPY_NonSelective: NovaScreen (NVS) G Protein-Coupled Receptor Assay for bovine Neuropeptide Y (NPY) Receptor, Non-selective Binding (AID 2283245)
# Procedure, shortened: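 Displacement of radioligand from bovine hippocampal membrane receptors, read by filtration and scintillation counting after 1 hour. Concentration-response to a top of 50 uM followed a 25 uM duplicate primary screen. Loss of signal versus DMSO.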
# Chain of rat Monoamine Oxidase, MAO-B, Peripheral (MAOBP), Maob (gene 25750) (P19643 whole entry, looked up): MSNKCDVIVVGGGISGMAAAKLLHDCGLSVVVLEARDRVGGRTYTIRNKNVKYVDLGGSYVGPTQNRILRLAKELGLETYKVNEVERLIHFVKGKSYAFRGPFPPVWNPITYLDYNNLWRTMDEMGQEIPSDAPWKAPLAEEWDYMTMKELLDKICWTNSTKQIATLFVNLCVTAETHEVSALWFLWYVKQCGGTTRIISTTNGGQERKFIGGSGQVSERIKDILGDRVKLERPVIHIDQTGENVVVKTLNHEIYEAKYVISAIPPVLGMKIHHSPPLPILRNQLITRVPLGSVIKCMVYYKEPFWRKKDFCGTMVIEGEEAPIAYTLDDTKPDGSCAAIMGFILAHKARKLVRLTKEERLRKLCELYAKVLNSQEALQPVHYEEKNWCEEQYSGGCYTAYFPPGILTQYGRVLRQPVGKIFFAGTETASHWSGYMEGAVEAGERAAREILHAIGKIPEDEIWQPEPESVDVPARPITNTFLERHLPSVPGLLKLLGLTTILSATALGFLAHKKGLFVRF
# Chain of Adenosine receptor A1 (Bos taurus) (P28190 whole entry, looked up): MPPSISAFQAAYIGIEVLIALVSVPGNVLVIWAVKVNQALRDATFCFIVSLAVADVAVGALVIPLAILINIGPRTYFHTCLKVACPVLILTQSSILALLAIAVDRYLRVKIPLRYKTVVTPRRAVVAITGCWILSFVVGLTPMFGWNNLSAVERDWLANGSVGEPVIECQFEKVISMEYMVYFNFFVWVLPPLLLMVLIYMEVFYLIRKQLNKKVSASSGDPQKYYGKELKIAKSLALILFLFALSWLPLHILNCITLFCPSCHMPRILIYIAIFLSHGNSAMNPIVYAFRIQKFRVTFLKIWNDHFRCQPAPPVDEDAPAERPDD
# Chain of human Adrenergic, Beta 1 Receptor (Adrb1), ADRB1 (gene 153) (P08588 whole entry, looked up): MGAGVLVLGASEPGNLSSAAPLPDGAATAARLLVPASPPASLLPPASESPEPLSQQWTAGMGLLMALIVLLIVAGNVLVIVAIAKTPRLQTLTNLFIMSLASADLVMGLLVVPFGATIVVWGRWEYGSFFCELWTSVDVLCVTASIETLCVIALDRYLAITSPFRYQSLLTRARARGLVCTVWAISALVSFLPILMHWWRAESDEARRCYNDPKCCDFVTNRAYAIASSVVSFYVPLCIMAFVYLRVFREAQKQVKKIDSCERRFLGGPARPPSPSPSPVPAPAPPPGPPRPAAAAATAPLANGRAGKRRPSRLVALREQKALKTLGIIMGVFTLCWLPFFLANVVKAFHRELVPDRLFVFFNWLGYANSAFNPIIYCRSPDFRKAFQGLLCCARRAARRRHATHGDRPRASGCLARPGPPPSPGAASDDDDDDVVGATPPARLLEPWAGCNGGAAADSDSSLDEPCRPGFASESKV
# Chain of guinea pig Opioid, Kappa 1 Receptor (OpiateK), OPRK1 (gene 100135587) (P41144 whole entry, looked up): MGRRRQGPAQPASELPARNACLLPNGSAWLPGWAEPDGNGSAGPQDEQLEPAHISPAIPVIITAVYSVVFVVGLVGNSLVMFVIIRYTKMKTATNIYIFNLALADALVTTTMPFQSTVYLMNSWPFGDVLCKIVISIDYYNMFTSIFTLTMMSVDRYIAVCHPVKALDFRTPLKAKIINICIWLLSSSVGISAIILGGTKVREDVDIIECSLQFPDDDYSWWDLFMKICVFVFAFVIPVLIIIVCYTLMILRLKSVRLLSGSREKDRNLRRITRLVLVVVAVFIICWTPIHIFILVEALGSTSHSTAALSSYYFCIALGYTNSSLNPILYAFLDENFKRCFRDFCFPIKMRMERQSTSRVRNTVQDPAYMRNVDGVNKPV
# Chain of human Serotonin, 5-Hydroxytryptamine Receptor 7 (5HT7), HTR7 (gene 3363) (P34969 whole entry, looked up): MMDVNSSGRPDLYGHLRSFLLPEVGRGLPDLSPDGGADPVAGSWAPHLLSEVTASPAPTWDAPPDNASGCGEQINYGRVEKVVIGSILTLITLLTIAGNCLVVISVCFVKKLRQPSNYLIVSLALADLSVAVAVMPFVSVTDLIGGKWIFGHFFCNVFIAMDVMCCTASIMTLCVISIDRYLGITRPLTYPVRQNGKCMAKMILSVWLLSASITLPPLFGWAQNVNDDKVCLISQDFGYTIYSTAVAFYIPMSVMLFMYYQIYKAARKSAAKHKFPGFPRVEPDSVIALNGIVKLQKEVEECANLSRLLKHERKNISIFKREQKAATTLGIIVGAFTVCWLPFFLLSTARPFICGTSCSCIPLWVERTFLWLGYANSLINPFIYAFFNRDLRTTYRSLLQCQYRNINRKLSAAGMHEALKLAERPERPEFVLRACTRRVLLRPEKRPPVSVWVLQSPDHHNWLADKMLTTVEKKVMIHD
# Chain of human Adenosine A2a Receptor (AdoRA2a), ADORA2A (gene 135) (P29274 whole entry, looked up): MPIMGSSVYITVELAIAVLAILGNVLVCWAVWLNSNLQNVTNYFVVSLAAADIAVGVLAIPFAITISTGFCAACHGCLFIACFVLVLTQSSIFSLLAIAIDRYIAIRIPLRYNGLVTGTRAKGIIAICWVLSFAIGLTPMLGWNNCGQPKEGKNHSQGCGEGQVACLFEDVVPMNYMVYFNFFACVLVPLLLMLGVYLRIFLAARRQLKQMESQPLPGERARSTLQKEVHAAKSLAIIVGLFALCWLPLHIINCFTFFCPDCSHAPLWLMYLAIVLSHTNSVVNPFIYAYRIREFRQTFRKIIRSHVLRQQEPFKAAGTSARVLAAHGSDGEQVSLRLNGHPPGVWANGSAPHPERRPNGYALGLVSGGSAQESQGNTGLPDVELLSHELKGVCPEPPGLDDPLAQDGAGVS
# Chain of human Serotonin, 5-Hydroxytryptamine Receptor 5A (5HT5A), HTR5A (gene 3361) (P47898 whole entry, looked up): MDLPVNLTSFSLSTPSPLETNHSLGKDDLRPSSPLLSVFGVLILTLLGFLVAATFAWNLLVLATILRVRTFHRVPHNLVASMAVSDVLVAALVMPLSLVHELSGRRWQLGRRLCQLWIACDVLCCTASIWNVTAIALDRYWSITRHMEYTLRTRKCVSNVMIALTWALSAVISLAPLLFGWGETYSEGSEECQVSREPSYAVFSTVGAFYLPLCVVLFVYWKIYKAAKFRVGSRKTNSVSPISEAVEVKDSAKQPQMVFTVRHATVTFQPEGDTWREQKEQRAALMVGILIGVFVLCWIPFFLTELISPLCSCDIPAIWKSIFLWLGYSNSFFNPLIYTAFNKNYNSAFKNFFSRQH
# Chain of guinea pig Leukotriene D4 Receptor (LTD4), CYSLTR1 (gene 100135514) (Q2NNR5 whole entry, looked up): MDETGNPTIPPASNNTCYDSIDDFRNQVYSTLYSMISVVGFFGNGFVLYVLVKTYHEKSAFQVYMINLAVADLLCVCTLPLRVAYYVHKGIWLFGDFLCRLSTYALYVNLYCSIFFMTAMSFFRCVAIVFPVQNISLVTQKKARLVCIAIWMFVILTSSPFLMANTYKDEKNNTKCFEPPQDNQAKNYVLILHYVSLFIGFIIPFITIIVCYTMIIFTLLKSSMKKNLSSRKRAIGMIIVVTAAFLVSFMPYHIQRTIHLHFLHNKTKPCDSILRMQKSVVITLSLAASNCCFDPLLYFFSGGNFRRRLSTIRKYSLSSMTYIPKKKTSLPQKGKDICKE
# Chain of bovine Dopamine Receptor (DR), Non-selective Binding, DRD1 (gene 281125) (Q95136 whole entry, looked up): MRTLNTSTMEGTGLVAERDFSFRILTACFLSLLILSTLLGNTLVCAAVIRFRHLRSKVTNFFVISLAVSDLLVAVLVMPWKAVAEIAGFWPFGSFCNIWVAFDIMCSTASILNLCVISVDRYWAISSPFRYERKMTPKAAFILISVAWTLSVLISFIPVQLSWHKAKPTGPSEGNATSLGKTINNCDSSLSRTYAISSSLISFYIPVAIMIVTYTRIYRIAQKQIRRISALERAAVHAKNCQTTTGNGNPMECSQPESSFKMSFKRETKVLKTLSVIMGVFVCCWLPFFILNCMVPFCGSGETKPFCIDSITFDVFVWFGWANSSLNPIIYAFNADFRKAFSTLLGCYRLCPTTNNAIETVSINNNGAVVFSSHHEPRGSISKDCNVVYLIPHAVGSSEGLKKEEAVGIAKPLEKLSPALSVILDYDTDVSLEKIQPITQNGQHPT
# Chain of human Serotonin, 5-Hydroxytryptamine Receptor 2A (5HT2A), HTR2A (gene 3356) (P28223 whole entry, looked up): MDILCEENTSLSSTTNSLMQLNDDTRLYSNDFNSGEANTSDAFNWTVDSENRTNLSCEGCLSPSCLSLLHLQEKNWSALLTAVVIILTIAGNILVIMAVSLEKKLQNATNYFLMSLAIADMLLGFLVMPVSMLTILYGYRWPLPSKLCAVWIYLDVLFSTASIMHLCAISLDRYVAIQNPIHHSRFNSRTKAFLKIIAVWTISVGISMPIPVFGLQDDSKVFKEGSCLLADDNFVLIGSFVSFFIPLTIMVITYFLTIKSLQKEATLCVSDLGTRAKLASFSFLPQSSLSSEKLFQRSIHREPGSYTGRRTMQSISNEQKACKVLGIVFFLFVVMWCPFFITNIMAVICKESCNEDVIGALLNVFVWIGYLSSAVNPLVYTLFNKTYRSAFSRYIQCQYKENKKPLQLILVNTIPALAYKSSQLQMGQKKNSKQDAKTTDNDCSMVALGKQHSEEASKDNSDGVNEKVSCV
# Chain of human Adrenergic, Alpha 2c Receptor (Adra2C), ADRA2C (gene 152) (P18825 whole entry, looked up): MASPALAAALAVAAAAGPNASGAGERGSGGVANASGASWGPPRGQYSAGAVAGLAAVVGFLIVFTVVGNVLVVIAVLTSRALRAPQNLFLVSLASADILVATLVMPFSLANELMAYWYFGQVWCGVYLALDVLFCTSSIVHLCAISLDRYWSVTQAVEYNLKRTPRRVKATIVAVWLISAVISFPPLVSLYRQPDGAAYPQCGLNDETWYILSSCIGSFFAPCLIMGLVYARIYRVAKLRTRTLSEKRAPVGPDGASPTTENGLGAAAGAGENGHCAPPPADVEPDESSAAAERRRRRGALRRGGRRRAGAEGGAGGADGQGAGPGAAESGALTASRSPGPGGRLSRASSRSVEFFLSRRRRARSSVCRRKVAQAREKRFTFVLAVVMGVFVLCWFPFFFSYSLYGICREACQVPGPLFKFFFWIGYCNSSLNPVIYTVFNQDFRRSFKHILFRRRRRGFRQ
compound,measurement,setting,value
CCCCNC(=O)n1c(NC(=O)OC)nc2ccccc21,outcome,[1],inactive
CCOc1cc(Oc2ccc(C(F)(F)F)cc2Cl)ccc1[N+](=O)[O-],outcome,[2],inactive
same,outcome,[3],inactive
COc1nc(NC(C)C)nc(NC(C)C)n1,AC50,[4],25 µM (active)
same,AC50,[5],9.33 µM (active)
C#CCOS(=O)OC1CCCCC1Oc1ccc(C(C)(C)C)cc1 (centres undefined),outcome,[2],inactive
same,AC50,[3],35 µM (active)
same,AC50,[6],25 µM (active)
same,outcome,[7],inactive
N#CC(CCc1ccc(Cl)cc1)(Cn1cncn1)c1ccccc1 (centres undefined),outcome,[1],inactive
same,outcome,[8],inactive
CO/C=C(/C(=O)OC)c1ccccc1Oc1cc(Oc2ccccc2C#N)ncn1,AC50,[4],19.1 µM (active) and 7.23 µM (active)
same,outcome,[9],inactive
same,AC50,[10],12.3 µM (active) [middle of 4 runs]
same,AC50,[6],5.24 µM (active)
same,outcome,[7],inactive
Cc1cc(Cl)ccc1OCC(=O)O,outcome,[3],inactive
CN(C)C(=S)SSC(=S)N(C)C,outcome,[11],inactive
same,outcome,[10],inactive
same,AC50,[12],5.18 µM (active)
same,AC50,[6],6.92 µM (active)
same,outcome,[7],inactive
COc1nc(C)nc(NC(=O)NS(=O)(=O)c2ccccc2Cl)n1,AC50,[13],37.7 µM (active)
same,outcome,[13],inactive
OC(c1ccc(Cl)cc1)(c1cncnc1)c1ccccc1Cl (centres undefined),outcome,[3],inactive
same,AC50,[10],9.41 µM (active)
same,AC50,[12],8.03 µM (active)
same,outcome,[14],inactive
C=CCC1=C(C)C(OC(=O)C2C(C=C(C)C)C2(C)C)CC1=O (centres undefined),outcome,[2],inactive
same,outcome,[7],inactive
same,outcome,[15],inactive
Fc1ccc(Oc2ccnc3cc(Cl)cc(Cl)c23)cc1,outcome,[13],inactive
same,outcome,[16],inactive
same,outcome,[3],inactive
same,outcome,[8],inactive
CCOC(=O)CC(SP(=S)(OC)OC)C(=O)OCC (centres undefined),AC50,[4],9.48 µM (active)
same,AC50,[10],15.2 µM (active)
same,AC50,[5],5.74 µM (active)
COc1ccc(C(c2ccc(OC)cc2)C(Cl)(Cl)Cl)cc1,outcome,[3],inactive
same,outcome,[7],inactive
same,outcome,[15],inactive
same,outcome,[14],inactive
CCNc1nc(Cl)nc(NCC)n1,outcome,[16],inactive
CNC(=S)S,outcome,[11],inactive
same,outcome,[17],inactive
Cc1ccc(-c2c(Cl)nc(C#N)n2S(=O)(=O)N(C)C)cc1,AC50,[13],4.79 µM (active)
same,AC50,[1],1.93 µM (active)
same,outcome,[2],inactive
CCCCNC(=O)OCC#CI,outcome,[18],inactive
same,AC50,[11],42.4 µM (active)
same,AC50,[4],11.9 µM (active)
same,outcome,[4],inactive
same,AC50,[19],4.96 µM (active)
same,outcome,[19],inactive
same,outcome,[9],inactive
same,AC50,[10],37.9 µM (active) and 40.9 µM (active)
CCCN(CCC)c1c([N+](=O)[O-])cc(S(N)(=O)=O)cc1[N+](=O)[O-],outcome,[3],inactive
same,outcome,[5],inactive
COC(=O)N(OC)c1ccccc1COc1ccn(-c2ccc(Cl)cc2)n1,AC50,[6],0.944 µM (active)
